TWEAK-Fn14 inh – inhibitors of TWEAK-Fn14 signaling, primary screen, luciferase reporter cells, uHTS; TWEAK-stimulated Fn14 reporter cells, luciferase luminescence, 8 h; inhibition, % at 10 µM; 2% of 360,000 active; AID 1159606, 2016; in the data active = inhibition above about 50%
HSP90 refold inh – HSP90 inhibitors, primary screen, cell lysate, luminescence; Heat shock protein HSP 90 (rabbit reticulocyte lysate; luciferase refolding); Rabbit reticulocyte lysate, luciferase refolding luminescence, 3 h; inhibition, % at 5.6 µM; 0.91% of 290,000 active;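 active = inhibition above the screen-wide mean plus 3 SD, computed separately per campaign, cut at about 16% in these data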;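 also: 0% = DMSO wells and 100% = 60 µM geldanamycin wells; inhibitors lower the luminescence because luciferase stays unfolded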
TROY signal inh – inhibitors of TROY-driven NF-kB signaling, primary screen, Q293 LMP1-TROYcd cells, NF-kB luciferase, uHTS; Q293 LMP1-TROYcd NF-kB luciferase reporter, 4 h; inhibition, % at 10 µM; 0.98% of 360,000 active; AID 1347056, 2019;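 active = compounds whose plate-normalised and pattern-corrected inhibition of the luciferase reporter signal at the single screening dose is 50% or more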
TRAIL sens C8 – viability loss with TRAIL in NB7+C8 cells, primary screen, TRAIL sensitizer project, cell-based, ATPlite luminescence. inhibition (viability loss, TRAIL sensitization), % at 10 µM. 1% of 360,000 active;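 active = compounds causing at least 50% loss of cell viability in the single-dose screen, relative to plate controls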
PPC-1+TRAIL kill – compounds killing PPC-1 cancer cells with TRAIL present, primary screen, TRAIL potentiator project, ATPLite luminescence, uHTS. PPC-1 cells + TRAIL, ATPLite viability luminescence. 0.41% of 220,000 active. cell killing (% activity), % at 4 µM or 5 µM;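 active = cell killing above 50% in the first pass at 4 µM, then a duplicate retest at 5 µM averaging 50% or more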;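 also: plate controls were cells with TRAIL plus DMSO for no effect and medium-only wells lacking cells for full effect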
Platelet DG rel – inhibitors of platelet dense granule secretion, primary screen, cell-based, MLPCN, human platelets; human platelet-rich plasma, SFLLRN dense granule ATP release, luminescence; 0.22% of 300,000 active; inhibition, %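 (compounds screened at 7.5 µM in platelet-rich plasma)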; AID 1663, 2009;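 active = mean replicate score, as percent of positive control, at or above 50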
HSP90 inh confirm – HSP90 inhibitors, confirmation, cell lysate, luminescence; 64% of 2,300 active; AID 1846, 2009; inhibition, % at 5.9 µM; rabbit reticulocyte lysate, luciferase refolding luminescence, 3 h; shares compounds with HSP90 refold inh; in the data active = inhibition above about 18%;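 also: 0% = vehicle wells and 100% = reference inhibitor wells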
luciferase ctr – firefly luciferase inhibitors, HSP90 counter-screen, confirmation, artefact control for HSP90 inhibitor project, biochemical, luminescence, triplicate | inhibition, % at 5.9 µM | purified native firefly luciferase | shares compounds with HSP90 refold inh | AID 1847, 2009 | 48% of 2,300 active;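 active = inhibition above the mean inhibition of all tested sample wells plus 3 SD, cut at about 10% in these data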;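 also: 0% = DMSO with luciferase and 100% = wells lacking luciferase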
An asterisk follows results filed as active; nt = no result shown. This is a sample that favours compounds with a hit; in the whole collection about 3.5% have one here.

SMILES	TWEAK-Fn14 inh	HSP90 refold inh	TROY signal inh	TRAIL sens C8	PPC-1+TRAIL kill	Platelet DG rel	HSP90 inh confirm	luciferase ctr
Cc1ccc(-c2nc3ccc([N+](=O)[O-])cc3[nH]2)cc1	51*	25*	17	34	32	0	42*	43*
CN(CCc1ccccc1)C(=O)c1ccc(NC(=O)Cc2cccc(NC(=O)C3CCN(C(=O)CCc4ccccc4)CC3)c2)cc1	20	nt	10	-4	nt	nt	nt	nt
COc1ccccc1/C=N\N=C(\N)c1ccccn1	13	25*	28	4	11	-3	9	-12
COC(=O)CC1C(=O)NC(C)=C1C(=O)OC (stereo not drawn)	nt	37*	nt	nt	8	-6	3	1
CCOc1ccc(NC(=O)c2ccccc2NC(=O)CNC2CCCC(C)C2C)cc1 (stereo not drawn)	-2	nt	-15	-1	nt	nt	nt	nt
NS(=O)(=O)c1ccc(N/N=C2/CCCc3ccccc32)c([N+](=O)[O-])c1	-41	0	2	-11	16	-32	nt	nt
COc1ccc(C(=O)N2CCc3ccc(NC(=O)c4ccccn4)cc3C2)cc1F	-7	-4	-6	36	nt	-6	nt	nt
CCNC(=O)C1(C)CCCN(C(=O)c2cc(-c3ccccc3)cs2)C1 (stereo not drawn)	-7	nt	-14	-9	nt	nt	nt	nt
O=C(CSc1nnc(CNC(=O)c2ccccc2)o1)NCc1ccccc1Cl	-1	-6	16	-3	nt	-6	nt	nt
C(=Cc1cccnc1)c1ccncc1	18	nt	16	-11	nt	nt	nt	nt
CC(=O)/C=C(\C)Nc1ccccc1O	10	18*	-7	15	11	-1	26*	-8
Cc1nnc(N/N=C/c2c(Cl)cccc2Cl)n1N	-14	19*	11	-3	16	7	-7	-11
CN(CC(=O)NCc1ccncc1)S(=O)(=O)c1cc(Cl)ccc1Cl	13	53*	5	-36	nt	0	-1	-7
Cc1ccc(Nc2nc3nonc3[nH]c2=O)cc1C	21	-4	-26	27	36	-8	nt	nt
O=C(CCCOc1ccccc1)N1CCCCC1	86*	34*	58*	4	-12	4	66*	53*
COc1ccc(C(=O)Nc2cccnc2)cc1	-19	1	-20	4	26	-5	nt	nt
Cc1ccc(S(=O)(=O)N2C(c3ccc(Cl)c(Cl)c3)CC=C(C(=O)O)C2c2ccc(Cl)cc2)cc1 (stereo not drawn)	nt	nt	nt	-11	nt	nt	nt	nt
NS(=O)(=O)c1ccc(CCNC(=O)c2cccc(S(=O)(=O)N3CCc4ccccc43)c2)cc1	13	nt	17	0	nt	nt	nt	nt
Cc1cccc(NC(=O)c2cc3ccccc3oc2=O)c1	53*	20*	24	28	nt	12	33*	13*
CN(CC(=O)Nc1c(Cl)cccc1Cl)C(=O)c1cc(S(=O)(=O)N(C)C)ccc1N1CCCC1	-6	nt	-19	2	nt	-1	nt	nt
CN(C)c1cccc(C(=O)Nc2cccc(F)c2)c1	-35	-3	-37	-14	34	7	nt	nt
CCn1cnc2cc(NCc3nc4ccccc4n3Cc3ccccc3)ccc21	81*	48*	80*	12	6	8	47*	40*
O=C(NCc1ccc(Cl)cc1)N1CCN(S(=O)(=O)c2ccccc2)CC1	-2	38*	2	1	nt	-6	-1	-6
O=C(O)c1ccc(-c2nnc(-c3ccccc3)o2)cc1	29	58*	-4	-8	nt	40	58*	14*
CCN(CC)c1ccc2c(C)cc(=O)oc2c1	-6	nt	-41	-2	nt	nt	nt	nt

Screening data deposited in PubChem BioAssay by several laboratories.
